According to PubChem BioAssay (NCATS):
Inconclusive results are not listed. A call without a number means that no potency is given here. Unmarked numbers belong to inactive results. The source made the active and inactive calls. Calls follow the shape of the dose curve; as a rule, active = well fitted inhibition curve with a large enough effect; inconclusive = small, poorly fitted or top-dose-only effect; inactive = no such curve, though single readings can be large or run the other way.

Assays:
[1] = system: Zika virus NS2B-NS3 protease (unlinked complex); test: Primary screen GU Rhodamine qHTS for Zika virus inhibitors: Unlinked NS2B-NS3 protease assay (AID 1347159); also: nearly all actives have a fitted effect of over 60% in size
Summary of the method: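 Noncovalent NS2B hydrophilic domain/NS3 protease complex (25 nM final) in 10 mM Tris-HCl pH 8.0, 0.01% Tween 20, preincubated 15 min with compounds (up to 114 microM), then 1.5 microM Rhodamine110 substrate. Fluorescence change over 15 min fitted to 4-parameter Hill.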

[2] = system: Zika virus NS2B-NS3 protease (linked construct); test: Primary screen NINDS Rhodamine qHTS for Zika virus inhibitors (AID 1347160); also: nearly all actives have a fitted effect of over 55% in size
Summary of the method: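 Purified NS2B-NS3 protease with the NS2B hydrophilic domain joined by a flexible linker (25 nM) in 10 mM Tris-HCl pH 8.0, 0.01% Tween 20, preincubated 15 min at RT with compound; Rhodamine110 peptide substrate 1.5 µM; fluorescence change over 15 min; 4-parameter Hill fit.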
Potency is read from the fitted curve at half-maximal effect.

CC1(C)CC[C@]2(C(=O)O[C@@H]3O[C@H](CO)[C@@H](O)[C@H](O)[C@H]3O)CC[C@]3(C)C(=CCC4[C@@]5(C)CC[C@H](O[C@@H]6O[C@H](C(=O)O)[C@@H](O[C@@H]7O[C@H](CO)[C@@H](O)[C@H](O)[C@H]7O)[C@H](O)[C@H]6O)C(C)(C)C5CC[C@]43C)C2C1 (stereo not given in full)
Potency [1]: inactive
Potency [2]: inactive

O=C(c1c2ccccc2cc2ccccc12)N1CCC(N2CCC[C@@H](C(=O)N3CCOCC3)C2)CC1
Potency [1]: inactive
Potency [2]: inactive

Cn1cc(Nc2cnccc2C(=O)O)c2cccnc21
Potency [1]: inactive
Potency [2]: inactive

CC(NC(=O)CC(=O)O)C(=O)Nc1ccccc1C(N)=O (stereo not given)
Potency [1]: inactive
Potency [2]: inactive

C=C(C(=O)O)C1CC(O)C2(C)CCCC(C)(O)C2C1 (stereo not given)
Potency [1]: inactive
Potency [2]: inactive

COC(=O)Cn1nc(-c2cccc(OC)c2)c2ccccc21
Potency [1]: inactive
Potency [2]: inactive

COc1cc(-c2ccc(O)cc2)c(OC)c(O)c1C1=CC(=O)OC1CC(=O)O (stereo not given)
Potency [1]: inactive
Potency [2]: inactive

CC1(C)CCC[C@@]2(C)[C@H]1[C@H](O)C=C(CO)[C@]2(O)CO
Potency [1]: inactive
Potency [2]: inactive

CC(=O)NC(Cc1c[nH]c2ccccc(=O)c12)C(=O)O (stereo not given)
Potency [1]: 22.4 µM (active)
Potency [2]: 15.8 µM (active)

C=C1[C@H](OC(C)=O)[C@H]2[C@@H](OC(=O)c3ccccc3)[C@@H](C)C[C@]2(O)[C@@H](OC(C)=O)[C@H](C)/C=C/C(C)(C)C(=O)[C@H](OC(C)=O)[C@H]1OC(C)=O
Potency [1]: inactive
Potency [2]: inactive

C[C@@H]1[C@H](O)[C@@H]2OC(=O)C3=C2[C@H](CCC3)[C@@]12C[C@@H](c1ccoc1)OC2=O
Potency [1]: inactive
Potency [2]: inactive

CC(=O)OCC(Cc1ccccc1)NC(=O)C(Cc1ccccc1)NC(=O)c1ccccc1 (stereo not given)
Potency [1]: inactive
Potency [2]: inactive

CC1(C)CC[C@]2(C(=O)O)CC[C@]3(C)C(=CCC4[C@@]5(C)CC[C@H](O[C@@H]6O[C@H](C(=O)O)[C@@H](O)[C@H](O[C@@H]7O[C@H](CO)[C@H](O)[C@H](O)[C@H]7O)[C@H]6O[C@@H]6O[C@H](CO)[C@@H](O)[C@H](O)[C@H]6O)C(C)(C)C5CC[C@]43C)[C@@H]2C1 (stereo not given in full)
Potency [1]: 5.62 µM (active)
Potency [2]: inactive

O=C(CC1CC(c2ccc(F)cc2F)=NO1)N1CCOCC1 (stereo not given)
Potency [1]: inactive
Potency [2]: inactive

NC(N)=NCCC[C@H](NC(=O)c1sccc1NS(=O)(=O)c1cccc2nsnc12)C(=O)O
Potency [1]: inactive
Potency [2]: inactive

C/C=C1/[C@H](O[C@@H]2O[C@H](CO)[C@@H](O)[C@H](O)[C@H]2O)OC=C2C(=O)O[C@@H]3C[C@@H](C(C)CO)[C@H](COC(=O)C[C@H]21)[C@H]3C (stereo not given in full)
Potency [1]: inactive
Potency [2]: inactive

CC[C@H]1OC(=O)[C@H](C)C(=O)[C@H](C)[C@@H](OC2O[C@H](C)C[C@H](N(C)C)[C@H]2O)[C@@H](C)C[C@@H](C)C(=O)/C=C/[C@]1(C)O (stereo not given in full)
Potency [1]: inactive
Potency [2]: inactive

CC(O)CCc1ccc(O[C@@H]2O[C@H](CO)[C@@H](O)[C@H](O)[C@H]2O)cc1 (stereo not given in full)
Potency [1]: inactive
Potency [2]: inactive

O=C(OC1C=C(CO)C2C(OC3OC(CO)C(O)C(O)C3O)OC=CC12O)c1ccc(O)cc1 (stereo not given)
Potency [1]: inactive
Potency [2]: inactive

CC1=CC(=O)CC(C)(C)C1CCC(C)O[C@@H]1O[C@H](CO)[C@@H](O)[C@H](O)[C@H]1O (stereo not given in full)
Potency [1]: inactive
Potency [2]: inactive

COC(=O)C(CC1(O)c2ccccc2N2C(=O)C(C)(C)N(O)C21)n1cnc2ccccc2c1=O (stereo not given)
Potency [1]: inactive
Potency [2]: inactive

COc1cc(Nc2nc3c(s2)CCCC3c2ccccc2)ccc1-n1cnc(C)c1 (stereo not given)
activity change, negative = inhibition [1]: -0.986% [at 19.1 µM]
Potency [2]: inactive

COc1ccnc(CCc2nc3ncccc3[nH]2)c1
Potency [1]: inactive
Potency [2]: inactive

CC(C)=CCc1c(O)cc2oc3cc(C)cc(O)c3c2c1C
Potency [1]: 20 µM (active)
Potency [2]: inactive

Oc1ccc2c(-c3c(-c4ccccn4)nn4c3CCC4)ccnc2c1
Potency [1]: inactive
Potency [2]: inactive

C[C@@H](c1ccccc1)N(C(N)=NC#N)c1cccc2ncccc12
Potency [1]: inactive
Potency [2]: inactive

CC1=CCC[C@@H]2[C@@](C)(CCc3ccoc3)[C@H](C(=O)O)CC[C@@]12C
Potency [1]: 31.6 µM (active)
Potency [2]: inactive

O=C(CCCCC1CCCCC1)N1CCC(c2cnc[nH]2)CC1
Potency [1]: inactive
Potency [2]: inactive

CC(C)/C=C1/NC(=O)C(C(C)C)n2c1nc1c(O)cccc1c2=O (stereo not given)
Potency [1]: inactive
Potency [2]: inactive

CC(=O)NCC1CN(c2ccc(-c3ccc(CNCc4cn[nH]n4)cc3)c(F)c2)C(=O)O1 (stereo not given)
Potency [1]: inactive
Potency [2]: inactive
